Results on 15 molecules are retold here after PubChem BioAssay.

For test [1], the system named is PRMT1 (protein arginine N-methyltransferase 1). Kind of test: PRMT1 binders on small-molecule microarrays, primary screen, biochemical, small-molecule microarray, 635 nm fluorescence (AID 1088).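 Further: binding of Prmt1 protein to compounds spotted on small-molecule microarray slides.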 The settings on record: small-molecule microarray binding, higher = more signal.
Test [2] can be described thus: yeast growth modulation, basal conditions, primary screen, YJM789 clinical isolate, OD600, 24 h (AID 1089).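 Further: growth of clinical yeast isolate S. cerevisiae YJM 789 seeded 1000 cells per well; test concentration not given here.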 The settings on record: S. cerevisiae YJM789 growth, higher = more signal, called active from +8 up or from −8 down.
Test [3] in a line: fission yeast growth modulation, primary screen, strain 972, OD600, 24 h, no modulator (AID 1090).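 Further: basal condition with compound alone and no growth modifier present; test concentration not given here.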 The settings on record: S. pombe 972 growth, higher = more signal, called active from +8 up or from −8 down.
Test [4] in a line: S. cerevisiae growth modulation with rapamycin, primary screen, strain BY4716, OD600, 96 h (AID 1091). Further: test concentration not given here. The settings on record: higher = more signal, called active from +8 up or from −8 down.
Test [5] has as its target Torsin-1A-interacting protein 2 (Homo sapiens) (UniProt Q8NFQ8). Kind of test: LULL1 binders on small-molecule microarray, primary screen, cell lysate, human LULL1 lysate, 635/667 nm fluorescence (AID 1092).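 Further: probe is lysate of COS7 cells overexpressing human LULL1; score merges per-feature 667 nm fluorescence with signal-to-noise.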 The settings on record: hLULL1 lysate binding, 635 nm fluorescence, higher = more signal.
The nature of test [6]: E. coli growth modulation, two-sided OD650, primary screen, E. coli filamentation project, strain DRC41, 24 h (AID 1093).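 Further: MC1000 strain lacking acrAB efflux and sulA so SOS filamentation is blocked; test concentration not given here.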 The settings on record: OD650, 24 h, higher = more signal, called active from +8 up or from −8 down.
Test [7] in a line: small-molecule microarray binders of probe aLefty2, primary screen, biochemical, biotinylated probe, 635/667 nm fluorescence (AID 1094).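 Further: score merges spot fluorescence near 667 nm with spot signal-to-noise ratio.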 The settings on record: higher = more signal.
Test [8] deals with Noggin (protein binding on small-molecule microarray). Nature of the test: Noggin binders on small-molecule microarray, primary screen, biochemical, 635/667 nm fluorescence (AID 1095).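 Further: score merges 667 nm feature fluorescence with signal to noise over triplicate slides.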 The settings on record: 635 nm fluorescence, higher = more signal.
Test [9] has as its target Neurogenic locus notch homolog protein 3 (Homo sapiens) (UniProt Q9UM47). Nature of the test: NOTCH3 binders on small-molecule microarray, primary screen, biochemical, 635/667 nm fluorescence (AID 1096). The settings on record: NOTCH3 binding, 635 nm fluorescence, higher = more signal.
The nature of test [10]: small-molecule microarray binders of probe aEGFR, primary screen, biochemical, biotinylated probe, 635/667 nm fluorescence (AID 1097).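 Further: probe is a biotinylated anti-EGFR antibody binding compounds printed on slides; score combines fluorescence near 667 nm and signal to noise of each spot.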 The settings on record: higher = more signal.

The source made the active and inactive calls.

Chain of Torsin-1A-interacting protein 2 (Homo sapiens) (Q8NFQ8 whole entry, looked up): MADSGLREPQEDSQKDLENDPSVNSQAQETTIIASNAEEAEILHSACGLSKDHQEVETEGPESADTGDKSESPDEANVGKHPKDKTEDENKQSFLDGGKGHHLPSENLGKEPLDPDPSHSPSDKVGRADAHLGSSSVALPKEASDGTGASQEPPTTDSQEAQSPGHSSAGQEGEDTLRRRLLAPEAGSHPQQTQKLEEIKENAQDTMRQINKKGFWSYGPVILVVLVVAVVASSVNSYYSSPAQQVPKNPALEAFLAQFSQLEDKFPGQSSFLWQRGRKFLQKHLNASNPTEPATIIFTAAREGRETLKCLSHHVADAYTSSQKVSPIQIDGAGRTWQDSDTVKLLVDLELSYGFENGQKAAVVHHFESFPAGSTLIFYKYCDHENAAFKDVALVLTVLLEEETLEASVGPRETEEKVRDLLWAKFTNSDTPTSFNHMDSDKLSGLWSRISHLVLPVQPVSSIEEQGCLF
Chain of Neurogenic locus notch homolog protein 3 (Homo sapiens) (Q9UM47 whole entry, looked up): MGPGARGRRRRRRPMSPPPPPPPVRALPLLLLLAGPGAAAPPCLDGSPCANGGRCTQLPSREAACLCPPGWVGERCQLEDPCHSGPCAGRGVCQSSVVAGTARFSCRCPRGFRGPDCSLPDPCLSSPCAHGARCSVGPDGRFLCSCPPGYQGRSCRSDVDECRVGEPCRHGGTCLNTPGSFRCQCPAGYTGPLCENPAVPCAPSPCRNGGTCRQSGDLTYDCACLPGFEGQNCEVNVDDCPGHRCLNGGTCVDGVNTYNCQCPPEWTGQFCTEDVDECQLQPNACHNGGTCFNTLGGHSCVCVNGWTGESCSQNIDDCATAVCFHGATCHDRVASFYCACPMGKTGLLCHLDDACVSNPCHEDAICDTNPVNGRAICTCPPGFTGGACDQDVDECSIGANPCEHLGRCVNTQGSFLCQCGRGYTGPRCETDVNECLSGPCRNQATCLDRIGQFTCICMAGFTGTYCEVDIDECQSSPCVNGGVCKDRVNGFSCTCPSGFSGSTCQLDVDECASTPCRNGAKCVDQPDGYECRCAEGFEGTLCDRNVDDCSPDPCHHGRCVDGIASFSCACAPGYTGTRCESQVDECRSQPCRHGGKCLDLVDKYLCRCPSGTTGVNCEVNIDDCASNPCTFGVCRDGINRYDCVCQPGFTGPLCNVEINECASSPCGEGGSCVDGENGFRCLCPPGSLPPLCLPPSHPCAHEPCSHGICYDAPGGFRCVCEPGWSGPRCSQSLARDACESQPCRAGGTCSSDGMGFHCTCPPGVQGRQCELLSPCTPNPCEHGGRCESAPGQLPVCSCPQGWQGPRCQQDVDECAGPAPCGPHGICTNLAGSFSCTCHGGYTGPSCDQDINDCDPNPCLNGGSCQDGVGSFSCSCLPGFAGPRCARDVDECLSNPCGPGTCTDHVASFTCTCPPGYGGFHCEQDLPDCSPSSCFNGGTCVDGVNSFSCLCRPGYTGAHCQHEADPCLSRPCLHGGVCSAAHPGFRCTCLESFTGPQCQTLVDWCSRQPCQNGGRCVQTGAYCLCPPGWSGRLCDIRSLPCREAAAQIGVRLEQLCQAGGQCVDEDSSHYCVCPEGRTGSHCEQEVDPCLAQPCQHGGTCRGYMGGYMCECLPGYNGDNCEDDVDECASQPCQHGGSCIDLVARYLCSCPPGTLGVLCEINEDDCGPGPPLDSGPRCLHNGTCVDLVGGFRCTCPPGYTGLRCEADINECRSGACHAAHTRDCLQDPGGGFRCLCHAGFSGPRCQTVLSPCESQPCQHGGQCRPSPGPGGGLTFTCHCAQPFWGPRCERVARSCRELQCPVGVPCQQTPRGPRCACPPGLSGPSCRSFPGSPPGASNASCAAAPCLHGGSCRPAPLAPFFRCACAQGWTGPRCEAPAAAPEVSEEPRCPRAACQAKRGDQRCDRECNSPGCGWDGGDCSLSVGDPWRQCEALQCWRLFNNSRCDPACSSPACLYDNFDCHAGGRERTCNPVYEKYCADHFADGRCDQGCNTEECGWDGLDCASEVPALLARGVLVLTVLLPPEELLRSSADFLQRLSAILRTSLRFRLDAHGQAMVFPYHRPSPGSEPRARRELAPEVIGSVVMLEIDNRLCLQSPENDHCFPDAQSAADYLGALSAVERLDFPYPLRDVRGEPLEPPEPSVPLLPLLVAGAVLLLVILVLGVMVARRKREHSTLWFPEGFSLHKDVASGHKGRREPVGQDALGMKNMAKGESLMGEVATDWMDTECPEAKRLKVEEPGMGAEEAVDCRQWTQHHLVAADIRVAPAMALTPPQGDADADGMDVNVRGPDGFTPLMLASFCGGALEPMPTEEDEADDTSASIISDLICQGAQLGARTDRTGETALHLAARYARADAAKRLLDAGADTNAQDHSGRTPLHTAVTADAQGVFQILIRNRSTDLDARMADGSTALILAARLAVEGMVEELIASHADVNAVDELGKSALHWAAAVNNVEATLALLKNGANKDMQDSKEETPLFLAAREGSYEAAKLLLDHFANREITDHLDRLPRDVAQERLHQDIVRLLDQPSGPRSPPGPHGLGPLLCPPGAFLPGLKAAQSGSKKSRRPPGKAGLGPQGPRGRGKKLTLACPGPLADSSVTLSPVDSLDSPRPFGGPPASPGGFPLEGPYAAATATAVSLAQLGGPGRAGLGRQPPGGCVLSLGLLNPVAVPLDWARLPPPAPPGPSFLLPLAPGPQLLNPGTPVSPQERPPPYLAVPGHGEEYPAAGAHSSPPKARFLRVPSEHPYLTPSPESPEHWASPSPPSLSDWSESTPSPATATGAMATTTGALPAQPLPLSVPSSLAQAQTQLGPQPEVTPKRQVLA

In the case of `O[C@@H](Cc1ccccc1)[C@@H](/C=C/C1CC1)NCc1cccc(Cl)c1`, the composite z-score was -0.534 in test [1]; -0.44 in test [5]; 0.0558 in test [7]; -1.08 in test [8]; -0.419 in [9]; -0.296 in test [10]. Besides, the z-score in [2] is -2.26 (inactive); in test [3], -19 (active); in test [4], -2.31 (inactive); in test [6], -0.59 (inactive).
For the molecule `COCCOC(=O)N1C(=O)[C@@]2(c3ccccc31)[C@H](C(=O)N1CCCCCCC1)[C@H]1C(=O)O[C@H](c3ccccc3)[C@H](c3ccccc3)N1[C@@H]2c1ccc(OCCO)cc1`, the composite z-score in [1] worked out at 1.54; in [5], 4.99; in [7] it was 1.98; in [8] it was 2.22; in test [9], 1; in [10], 1.38. The z-score in test [2] was 1.9 (inactive); in test [3], 1.62 (inactive); in test [4], 4.28 (inactive); in [6], -0.348 (inactive).
`COc1ccc(C(=O)Nc2ccc(CN3C(=O)[C@]4(O[C@H](CC(=O)N5CCC[C@H]5CO)[C@@H]([Si](C)(C)c5ccc(OC)cc5)[C@@H]4C)c4ccccc43)cc2)cc1`: the composite z-score in test [1] is 1.54; in test [5] it was 2.57; in [7], -0.124; in test [8], 1.35; in test [9], 1.1; in [10] it was -0.12. In addition, the z-score in test [2] was -0.676 (inactive); in test [3], 0.173 (inactive); in test [4], -0.539 (inactive); in test [6], -0.481 (inactive).
On to `O=C1NC(=O)C2C1C=CC(C(O)c1ccc(I)cc1)N2Nc1ccc(Cl)cc1Cl` (stereo not given), for which the composite z-score is 0.265 in [1]; 2.64 in test [5]; 0.162 in test [7]; -0.0422 in test [8]; 0.925 in test [9]; -0.0953 in test [10]. In addition, the z-score was -9.39 (active) in test [2], -5.52 (inactive) in test [3], -0.806 (inactive) in test [4] and -1.3 (inactive) in [6].
For `O=C1[C@@]23C=C(Br)[C@H](C[C@@H]2COC3)[C@]12CO2`, the composite z-score in test [1] was -1.63; in test [5] it was 0.246; in [7], -0.14; in test [8] it was -1.31; in test [9], -1.5; in [10], -0.272. Further, the z-score in test [2] was -0.241 (inactive); in test [3] it was -9 (active); in test [4] it was 0.403 (inactive); in test [6] it was -0.366 (inactive).
In the case of `CC=CC(O)C1C=CC2C(=O)N(C)C(=O)C2N1N(c1ccccc1)c1ccccc1` (stereo not given), the composite z-score in test [1] was 0.344; in test [5] it was -0.472; in [7], 0.0973; in test [8] it was -0.0867; in test [9], 0.0161; in test [10] it was 0.248. Besides, the z-score in [2] is 0.586 (inactive); in test [3], 1.91 (inactive); in [4] it was 1.29 (inactive); in [6], -0.357 (inactive).
For the molecule `CN1C(=O)C2C=CC(C(O)c3ccccc3)N(N3CCCCC3)C2C1=O` (stereo not given), the composite z-score turned out to be 0.664 in test [1]; 3.52 in test [5]; 0.0215 in test [7]; 0.145 in test [8]; 0.646 in [9]; 0.0713 in [10]. Also, the z-score in [2] is 0.201 (inactive); in [3] it was 0.24 (inactive); in test [4] it was 0.404 (inactive); in test [6] it was -2.05 (inactive).
For `CCCC1(C(=O)OC)C=C2C(=C(c3ccccc3)C(=O)C2C)CN1` (stereo not given), the composite z-score was -0.406 in test [1]; 1.64 in test [5]; 0.248 in [7]; -0.533 in test [8]; 0.0144 in test [9]; 0.0384 in test [10]. The z-score in test [2] is 0.283 (inactive); in test [3] it was 0.312 (inactive); in test [4] it was 0.763 (inactive); in [6], -0.375 (inactive).
With `COCCOC(=O)N1C(=O)[C@@]2(c3cc(C#CC4=CCCCC4)ccc31)[C@H](C(N)=O)[C@H]1C(=O)O[C@H](c3ccccc3)[C@H](c3ccccc3)N1[C@@H]2c1ccc(O)cc1`, the composite z-score in test [1] was found to be 1.55; in test [5], 3.06; in [7], 0.725; in [8], 0.735; in [9] it was 1.13; in test [10], 0.0038. Besides, the z-score in [2] is -1.59 (inactive); in test [3] it was -0.638 (inactive); in test [4], 0.0591 (inactive); in test [6] it was 0.573 (inactive).
Consider `CCCC(=O)N(CCc1c[nH]c2ccccc12)[C@@H]1CC(C(=O)NCCO)=C[C@H](Oc2c(I)cc(CO)cc2OC)[C@H]1O`, for which the composite z-score in [1] is 0.234; in test [5], 1.42; in test [7], -0.157; in test [8], 0.259; in [9], -0.0693; in [10], -0.0708. Further, the z-score in [2] was 0.5 (inactive); in test [3], -0.713 (inactive); in test [4], -0.241 (inactive); in test [6] it was 1.55 (inactive).
In the case of `CN(C)CCCCCCNC(=O)[C@@H]1C[C@@H]2C(=O)N[C@@H](CCCC[N+](C)(C)C)C(=O)N2[C@@H]1c1ccc(O)cc1`, the composite z-score in test [1] was 0.821; in test [5], 0.219; in [7], -0.0907; in test [8], 0.576; in [9] it was 0.0475; in [10], -0.221. For the same molecule, the z-score was -0.581 (inactive) in test [2], -0.689 (inactive) in [3], -0.414 (inactive) in test [4] and -0.227 (inactive) in test [6].
Turning to `C=C(CCCC)C(=O)CC[C@@H](OC(C)=O)c1ccc(CO)o1`, the composite z-score is 1.54 in test [1]; -0.0891 in test [5]; -0.241 in [7]; 1.52 in [8]; 0.582 in test [9]; -0.162 in test [10]. The z-score in test [2] is -4.06 (inactive); in test [3], -15.4 (active); in test [4], -2.36 (inactive); in test [6], 0.246 (inactive).
`COC(=O)c1c2oc(c1C(=O)OC)C(=O)N[C@@H](C(C)C)Cn1cc(nn1)C1(CCCCC1)NC(=O)N[C@H](CO)CC2`: the composite z-score in test [1] was 0.523; in [5] it was 1.41; in [7], -0.116; in test [8] it was 1.59; in test [9], 0.171; in test [10], -0.163. Moreover, the z-score was -0.301 (inactive) in [2], -0.772 (inactive) in test [3], -0.538 (inactive) in test [4] and 1.29 (inactive) in [6].
As for `CC(C)(C)OC(=O)CC[C@]1(C(=O)NCCN2CCOCC2)COC(c2ccc(OCCCO)cc2)=N1`, the composite z-score in test [1] is 1.47; in test [5], 3.4; in [7] it was -0.0984; in test [8], 1.05; in test [9], 1.03; in test [10], -0.0656. Besides, the z-score in test [2] was 0.57 (inactive); in test [3], 0.41 (inactive); in [4], -0.342 (inactive); in test [6], 0.99 (inactive).
Turning to `CC(=O)NCCCC[C@@H]1NC(=O)[C@H]2C[C@@H](C(=O)NCCCCCNC(=O)CS)[C@@H](c3ccc(O)cc3)N2C1=O`, the composite z-score was 0.524 in test [1]; 1.69 in test [5]; -0.0727 in test [7]; -0.309 in [8]; -0.527 in test [9]; -0.171 in test [10]. Besides, the z-score in test [2] is 1.16 (inactive); in test [3] it was 0.0772 (inactive); in [4], 1.76 (inactive); in test [6], 0.358 (inactive).
